# Calls of active or inactive are those of the source. How the source made its calls: active means hit-call score of the fitted dose curve at least 0.9, where 1 is the maximum; inactive means score below 0.9.
# Key:
# [1] = read-out: Transforming growth factor beta 1 (TGFb1), TGFB1 (gene 7040); assay: BSK_KF3CT_TGFb1: BioMAP Diversity Plus: KF3CT Assay for Transforming growth factor beta 1 (TGFb1) Biomarker Activity (AID 2283072); settings: primary human keratinocytes with fibroblasts; actives raise or lower the signal
# Method in brief: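 Signal changes in either direction, relative to DMSO, define activity here. TGF-b1 is read by ELISA from a human keratinocyte-fibroblast co-culture 24 h post-dose.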
# [2] = read-out: C-C motif chemokine 2 (Homo sapiens) (UniProt P13500); assay: BSK_KF3CT_MCP1: BioMAP Diversity Plus: KF3CT Assay for Monocyte Chemoattractant Protein 1 (MCP1/CCL2) Biomarker Activity (AID 2283073); settings: primary human keratinocytes with fibroblasts; actives raise or lower the signal
# Method in brief: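 ELISA read-out of MCP-1, 24 h post-dose, in primary human skin keratinocytes co-cultured with fibroblasts. Parallel SRB staining monitors cytotoxicity; changes fitted both directions relative to DMSO.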
# [3] = read-out: Matrix Metallopeptidase 9 (MMP9), MMP9 (gene 4318); assay: BSK_KF3CT_MMP9: BioMAP Diversity Plus: KF3CT Assay for Matrix Metallopeptidase 9 (MMP9) Biomarker Activity (AID 2283074); settings: primary human keratinocytes with fibroblasts; actives raise or lower the signal;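 on AC50: MMP9 protein level quantified by ELISA in the co-culture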
# Method in brief: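 Human keratinocyte and foreskin fibroblast co-culture exposed to chemicals for 24 h; MMP9 biomarker measured by ELISA, bidirectional fitting relative to DMSO; cytotoxicity tracked by SRB total protein staining in parallel cultures.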
# [4] = read-out: urokinase plasminogen activator (uPA), PLAU (gene 5328); assay: BSK_KF3CT_uPA: BioMAP Diversity Plus: KF3CT Assay for urokinase plasminogen activator (uPA) Biomarker Activity (AID 2283075); settings: primary human keratinocytes with fibroblasts; actives raise or lower the signal
# Method in brief: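 Primary human keratinocyte/foreskin fibroblast co-culture exposed to chemical; uPA measured by ELISA at 24 h. Bidirectional fit versus DMSO, with parallel SRB total-protein staining for cytotoxicity.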
# CD40, CD40 (gene 958) = assay: BSK_LPS_CD40: BioMAP Diversity Plus: LPS Assay for CD40 Biomarker Activity (AID 2283076); settings: primary human HUVEC with PBMC; actives raise or lower the signal
# Method in brief: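 In the LPS system of human endothelial cells with peripheral blood mononuclear cells, CD40 levels were read by ELISA 24 h post-treatment. Signal changes in either direction were fitted against the DMSO baseline, with parallel SRB protein staining.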
# [5] = read-out: E-selectin (Homo sapiens) (UniProt P16581); assay: BSK_LPS_Eselectin: BioMAP Diversity Plus: LPS Assay for Eselectin Biomarker Activity (AID 2283077); settings: primary human HUVEC with PBMC; actives raise or lower the signal
# Method in brief: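 E-selectin ELISA on LPS-stimulated endothelial cell/PBMC co-cultures, read 24 h post-treatment; gains and losses fitted against DMSO. Parallel SRB staining (0.1% SRB after 10% TCA fixation, 560 nm) flags overt cytotoxicity.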
# [6] = read-out: Interleukin-8 (IL8), CXCL8 (gene 3576); assay: BSK_LPS_IL8: BioMAP Diversity Plus: LPS Assay for Interleukin-8 (IL8) Biomarker Activity (AID 2283078); settings: primary human HUVEC with PBMC; actives raise or lower the signal
# Method in brief: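 ELISA read-out of IL-8 after 24 h chemical treatment of LPS-activated endothelial/PBMC human primary co-cultures. Changes either up or down relative to DMSO; overt cytotoxicity checked by sulforhodamine B staining in parallel wells.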
# [7] = BSK_LPS_SRB: Viability Assessment in the BioMAP Diversity Plus: LPS Assay (AID 2283079); settings: primary human HUVEC with PBMC;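 further: total protein by sulforhodamine B absorbance as a cytotoxicity measure; measured one day after compound addition; fitted in both directions against DMSO so loss or gain of signal counts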
# Method in brief: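 SRB viability endpoint: cells fixed with 10% TCA, stained with 0.1% SRB, read at 560 nm, 24 h post-dose. HUVEC/PBMC co-culture; signal change in either direction scored relative to DMSO.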
# [8] = read-out: Interleukin-1 alpha (IL1a), IL1A (gene 3552); assay: BSK_LPS_IL1a: BioMAP Diversity Plus: LPS Assay for Interleukin-1 alpha (IL1a) Biomarker Activity (AID 2283080); settings: primary human HUVEC with PBMC; actives raise or lower the signal
# Method in brief: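 Readout is IL-1a level by ELISA, 24 h post-dose, fitted as gain or loss relative to DMSO. System: LPS-activated human primary co-culture of vascular endothelium and peripheral blood mononuclear cells, with parallel SRB total-protein cytotoxicity.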
# [9] = read-out: Monocyte Chemoattractant Protein-1 (MCP1), CCL2 (gene 6347); assay: BSK_LPS_MCP1: BioMAP Diversity Plus: LPS Assay for Monocyte Chemoattractant Protein-1 (MCP1) Biomarker Activity (AID 2283081); settings: primary human HUVEC with PBMC; actives raise or lower the signal;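 on AC50: secreted MCP-1 protein quantified by ELISA in culture supernatant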
# Method in brief: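 Secreted MCP-1 read by ELISA at 24 h post-dosing in an LPS-activated co-culture of endothelial cells with peripheral blood mononuclear cells. Fits run in both directions, DMSO as baseline; parallel SRB staining tracks overt cytotoxicity.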
# E-selectin (Homo sapiens), sequence (P16581 whole entry, looked up): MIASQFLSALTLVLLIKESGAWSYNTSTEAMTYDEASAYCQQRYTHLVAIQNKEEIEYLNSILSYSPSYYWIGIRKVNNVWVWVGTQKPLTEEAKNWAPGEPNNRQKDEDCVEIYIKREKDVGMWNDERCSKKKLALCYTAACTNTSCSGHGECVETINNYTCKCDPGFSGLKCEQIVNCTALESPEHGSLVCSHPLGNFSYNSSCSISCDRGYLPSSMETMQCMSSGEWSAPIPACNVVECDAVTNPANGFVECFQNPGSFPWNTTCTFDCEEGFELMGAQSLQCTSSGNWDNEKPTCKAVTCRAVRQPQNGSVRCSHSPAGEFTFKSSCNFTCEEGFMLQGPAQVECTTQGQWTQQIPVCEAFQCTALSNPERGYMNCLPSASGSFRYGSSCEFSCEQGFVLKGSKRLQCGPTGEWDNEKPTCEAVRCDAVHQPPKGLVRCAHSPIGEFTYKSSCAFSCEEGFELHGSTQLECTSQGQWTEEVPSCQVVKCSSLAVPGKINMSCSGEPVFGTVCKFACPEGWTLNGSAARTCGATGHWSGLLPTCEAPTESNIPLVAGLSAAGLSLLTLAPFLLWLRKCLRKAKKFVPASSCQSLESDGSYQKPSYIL
SMILES,outcome [1],outcome [2],outcome [3],outcome [4],"outcome (CD40, CD40 (gene 958))",outcome [5],outcome [6],outcome [7],outcome [8],outcome [9],"AC50 (CD40, CD40 (gene 958))",AC50 [5],AC50 [6],AC50 [7],AC50 [8],AC50 [9],AC50 [3],AC50 [4]
CCc1ccc(C(=O)NN(C(=O)c2cc(C)cc(C)c2)C(C)(C)C)cc1,inactive,inactive,inactive,inactive,inactive,inactive,inactive,inactive,inactive,inactive,,,,,,,,
Oc1ccc(Cl)cc1Cc1ccccc1,,,,,,,,,,,21.1 µM (active) [middle of 7 runs],31.3 µM (active) [middle of 6 runs],35.3 µM (active) [middle of 7 runs],29.3 µM (active) [middle of 7 runs],31.8 µM (active) [middle of 6 runs],32.5 µM (active) [middle of 7 runs],,
CC1(C)C(C=C(Cl)Cl)C1C(=O)OC(C#N)c1ccc(F)c(Oc2ccccc2)c1 (stereo not drawn),inactive,inactive,inactive,inactive,inactive,inactive,,,inactive,inactive,,,20 µM (active),6.63 µM (active),,,,
CC(C)N(C(=O)COc1nnc(C(F)(F)F)s1)c1ccc(F)cc1,inactive,inactive,inactive,inactive,inactive,inactive,inactive,inactive,inactive,inactive,,,,,,,,
[2H]C1([2H])[n+]2ccccc2-c2cccc[n+]2C1([2H])[2H],inactive,,,,inactive,inactive,inactive,inactive,inactive,inactive,,,,,,,13.3 µM (active),28.9 µM (active)
O=S1OCC2C(CO1)C1(Cl)C(Cl)=C(Cl)C2(Cl)C1(Cl)Cl (stereo not drawn),inactive,,,,,,,,,,29.2 µM (active),30.9 µM (active),33.5 µM (active),,16.3 µM (active),34.9 µM (active),15.9 µM (active),30.9 µM (active)
CCOc1nc(NC)nc(NC(=O)NS(=O)(=O)c2ccccc2C(=O)OC)n1,inactive,inactive,,,inactive,inactive,inactive,inactive,inactive,inactive,,,,,,,30.4 µM (active),37 µM (active)
CCOC1Oc2ccc(OS(C)(=O)=O)cc2C1(C)C (stereo not drawn),inactive,inactive,inactive,inactive,inactive,inactive,inactive,inactive,inactive,inactive,,,,,,,,
Cc1cc(C)nc(NC(=O)NS(=O)(=O)c2ccccc2C(=O)OC2COC2)n1,inactive,inactive,inactive,inactive,inactive,inactive,inactive,inactive,inactive,inactive,,,,,,,,
CCCN(CCC)c1c([N+](=O)[O-])cc(C(F)(F)F)cc1[N+](=O)[O-],inactive,inactive,inactive,inactive,,,inactive,inactive,inactive,,20.4 µM (active),15.2 µM (active),,,,36.2 µM (active),,
CC1(c2ccc(Oc3ccccc3)cc2)OC(=O)N(Nc2ccccc2)C1=O (stereo not drawn),inactive,inactive,inactive,inactive,,,,,inactive,,24.1 µM (active),20 µM (active),20 µM (active),31 µM (active),,29.5 µM (active),,
CC(C)OC(=O)Nc1cccc(Cl)c1,inactive,inactive,inactive,inactive,inactive,inactive,inactive,,inactive,inactive,,,,3.97 µM (active),,,,
CN1CSC(=S)N(C)C1,inactive,inactive,,inactive,inactive,,,inactive,,,,19 µM (active),13 µM (active),,12.8 µM (active),11.9 µM (active),14.4 µM (active),
CNC(=O)CSP(=S)(OC)OC,inactive,inactive,inactive,inactive,inactive,inactive,inactive,inactive,inactive,inactive,,,,,,,,
